Assay outcomes (PubChem BioAssay)
In the library only some 8.3% were active in any assay of this set; here they are far more common.
Giardia FBPA inh = inhibitors of Giardia lamblia fructose-1,6-bisphosphate aldolase. purified Giardia FBPA. Potency, µM (series often up to 59.6 µM), for inactives: at the highest dose activity, negative = inhibition, actives largely listed as inhibitors. hit rate 0.71% among 290,000. AID 2451; further: potency means the concentration at half of the fitted maximal effect; nearly all actives have a fitted effect of over 55% in size
Target sequence (A8B2U2 whole entry, looked up): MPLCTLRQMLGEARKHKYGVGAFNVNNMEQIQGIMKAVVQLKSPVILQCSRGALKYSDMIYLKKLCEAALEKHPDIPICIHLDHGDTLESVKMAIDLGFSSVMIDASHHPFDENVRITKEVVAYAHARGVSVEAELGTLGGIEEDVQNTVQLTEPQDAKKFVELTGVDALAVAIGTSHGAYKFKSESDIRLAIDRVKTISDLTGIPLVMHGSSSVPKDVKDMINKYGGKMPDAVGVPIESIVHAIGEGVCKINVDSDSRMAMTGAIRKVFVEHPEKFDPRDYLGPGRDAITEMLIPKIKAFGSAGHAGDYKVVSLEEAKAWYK
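Giardia FBPA (40 nM reagent) was preincubated 10 min at RT with compound (up to 57.5 uM final), then substrate plus GAPDH/TPI/NAD/arsenate coupling system with diaphorase/resazurin was added; resorufin fluorescence (525/598 nm) was read after 20 min.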
HCV inh = blocks hepatitis C virus; Huh7.5.1 HCVcc-Cre infection, luciferase reporter, 44 h; Potency, µM (highest dose often 41.8 µM), inactives show at the top dose activity change, negative = inhibition, hits mostly inhibitors; hit rate 3.4% among 340,000; further: potency means the concentration at half of the fitted maximal effect
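After 44 h co-culture of compound, cells and HCVcc-Cre (~0.5 moi), substrate is added for 15 min at room temperature and luciferase measured over 15 sec. Cells were seeded at 1,000/well and pre-cultured 4 h.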
LASV entry inh = Lassa virus entry inhibition; hit rate 1.2% among 300,000; Potency, µM (highest dose often 37.9 µM), inactives show at the top dose activity change, negative = inhibition, most hits filed as inhibitors; Lassa virus pseudotype entry inhibition, cell reporter; calls by dose curve; tested in HEK293 cells; further: potency means the concentration at half of the fitted maximal effect; nearly all actives have a fitted effect of over 50% in size
HCMV antiviral = human cytomegalovirus inhibition | HFF cells, HCMV-luciferase reporter, 72 h; stronger effect = lower value | activity change, negative = inhibition, % at 57.5 µM | hit rate 4.5% among 410,000; in the data active means activity change below about -60%; inconclusive means no clear call, values can overlap the other calls; inactive means above about -39%
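Two-dose cell screen: HFF monolayers treated with compounds and infected with luciferase-expressing HCMV at 1 PFU/cell, 72 h at 37C, then lysed for luciferase measurement.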
Marburg entry inh = blocks Marburg virus binding to or entry into cells | AID 540276 | hit rate 1.8% among 300,000 | Potency, µM (top dose mostly 37.8 µM), inactives show at the highest dose activity change, negative = inhibition, hits mostly inhibitors | Marburg virus pseudotyped entry inhibition, cell reporter; calls by dose curve; tested in HEK293 cells; further: potency means the concentration at half of the fitted maximal effect
FMDV inh = antivirals against foot and mouth disease virus; FMDV antiviral cell-based qHTS; AID 1159524; hit rate 1.2% among 410,000; Potency, µM (titrated, usually from 57.9 µM), inactives show at the highest dose activity change, negative = inhibition, hits mostly inhibitors; calls by dose curve; tested in HEK293T cells; further: read-out not given here; potency means the concentration at half of the fitted maximal effect; nearly all actives have a fitted effect of over 45% in size
Starred values were filed as active, the others as inactive; ? = inconclusive; nt = no result given; + = active, no number; ! = not confirmed by another sample; [ ] = remark or other dose. Unless noted, the call rests on the fitted dose curve; in most records, active means well fitted curve in the direction sought with a large enough effect; inconclusive means small, poorly fitted or top-dose-only effect, or another doubt; inactive means no such curve, though single readings can be large; an effect the other way counts as inactive or inconclusive. On the % scale 0 is the no-effect control and ±100 the full control effect.

SMILES	Giardia FBPA inh	HCV inh	LASV entry inh	HCMV antiviral	Marburg entry inh	FMDV inh
COc1ccccc1NS(=O)(=O)c1cc(N/C(=N\S(=O)(=O)c2ccccc2)c2ccc(F)cc2)ccc1Cl	-7%	35µM*	?	-5	?	36%
Cc1ccc(-c2cnc(C3CC3)o2)cc1S(=O)(=O)Nc1ccccc1	nt	?	nt	nt	nt	36%
CCOc1ccc(Cl)cc1CSc1n[nH]c(CC)n1	-11%	11µM*	4%	-34	-2%	-17%
COc1cccc(CN2CC3(CCN(C)CC3)c3c(n(C)c4cc(OC)ccc34)[C@H]2CO)c1	nt	nt	nt	-14	nt	nt
Cc1ccc(Cn2c(C(=O)NCc3ccccc3Cl)cc3sccc32)cc1	nt	nt	24%[46.1 µM]	-14	-3%[46.1 µM]	-3%
Cc1cccc(CNc2ncnc3ccc(-c4ccc5c(c4)OCCO5)cc23)c1	nt	nt	nt	-89*	nt	?
CC(C)Oc1ccc(C(=O)Nc2nc3ccccc3[nH]2)cc1	5%	?	1.1µM*	-60*	?	7.9µM*
FC(F)(F)c1cc(CCN2CCNC[C@H]2Cc2cccc3ccccc23)cc(C(F)(F)F)c1	nt	?	nt	-80*	nt	-28%
COc1ccc(CCNC(=O)c2ccc3c(c2)c(C)c(C)n3Cc2ccc(F)cc2)c(OC)c1OC	nt	nt	-5%[46.1 µM]	0	nt	-11%
COc1ccccc1-c1nccc(NCc2cccs2)n1	-10%	nt	nt	nt	nt	-23%
Cc1ccc2cc(CNCc3cccc4ccccc34)c(N3CCC(O)CC3)nc2c1	nt	nt	nt	nt	nt	-4%
Cc1cccc2sc(NC(=O)CN(C)S(=O)(=O)c3ccc(Br)s3)nc12	-3%	?	?	-38	?	?
O=C(CN1C(=O)/C(=C/c2ccccc2)SC1=S)N1CCN(CCc2ccccn2)CC1	-3%	?	?	-90*	?	-28%
Cc1nc(Nc2ccc(Cl)cc2Cl)sc1C(=O)Nc1ccccc1	-11%	10µM*	-15%	-14	?	-6%
COc1ccc(-c2oc3c(OC)c(OC)c(OC)c(O)c3c(=O)c2OC)cc1OC	1%	10µM*	nt	?	nt	-7%
Cc1ccc(CNC(=O)CN(Cc2cccs2)C(=O)C2(C)CC(=O)N=C3C=CC=CN32)cc1 (centres undefined)	4%	-2%	8%	-77*	4%	-9%
CCOC(=O)c1cnc2ccc(OCC)cc2c1N1CCN(C)CC1	-1%	?	-4%	14	?	-16%
COc1ccc(/C=C/C(=O)Nc2ccc(C)c(S(=O)(=O)N3CCOCC3)c2)cc1	nt	2.8µM*	nt	-95*	nt	?
CN([C@H]1CCS(=O)(=O)C1)S(=O)(=O)c1cccc2nsnc12	nt	nt	nt	nt	21%	nt
CCOc1ccc(CNC(=O)c2ccc(Sc3ccc(Cl)cc3)c(NC(C)=O)c2)cc1	9%	-29%	?	-18	?	-30%
COc1cccc(NC(=O)C2CCN(S(C)(=O)=O)CC2)c1	-6%	-2%	0%	40	3%	nt
CCOC(=O)c1ccc(N2C(=O)c3[nH]nc(-c4ccc(OCC)cc4)c3C2c2ccc(OC)cc2OC)cc1 (centres undefined)	nt	nt	?	8	?	-20%
COc1ccc(-c2noc(N(C)CC(=O)Nc3cccc(C(F)(F)F)c3)n2)cc1	-8%	11µM*	-18%	36	-12%	27%
Cc1nc(N)c(C#N)c(-c2cccnc2)c1C	4%	13%	9%	-70*	17%	-24%
CCCCCc1c(-c2ccccc2OC)ncn1CCc1ccccc1OC	nt	nt	nt	-83*	nt	25µM*
SMILES	Giardia FBPA inh	HCV inh	LASV entry inh	HCMV antiviral	Marburg entry inh	FMDV inh
NC(=Nc1ccccc1)NC(=O)c1nc(Cl)c(N)nc1N	-5%	3%	?	nt	?	17%
O=C(NCc1ccccn1)C1CCN(C(=O)c2cc3sccc3n2Cc2ccc(F)cc2)CC1	-3%	-16%	nt	nt	nt	0%
Cc1ccc(C)c(S(=O)(=O)N2CCN(C(=O)C3CCN(c4ncnc5sc(C)c(C)c45)CC3)CC2)c1	nt	11µM*	?	-67*	?	?
Cc1nc2cccnc2n1-c1cccc(C(=O)NCc2cccc(Cl)c2)c1	nt	nt	2%[46.1 µM]	+	nt	?
CCCCC/C=C\C/C=C\C/C=C\C/C=C\CCCCCC(=O)NCCCC(=O)O	-1%	nt	nt	nt	nt	nt
C=CCOC(=O)/C(=C\c1ccccc1)NC(=O)c1ccc(C)cc1	10%	-7%	nt	-67*	nt	69%
Cc1ccc2c(c1)-c1c(cnn1CC(=O)N1CCN(c3ccccc3F)CC1)CO2	nt	nt	nt	-87*	-11%[46.1 µM]	-18%
Cc1ccccc1Nc1c(-c2cccs2)nc2cccc(C)n12	nt	nt	17%[46.1 µM]	6	2%[46.1 µM]	-29%
Cc1cc(N2CCCCC2)n2ncc(-c3ccc(Cl)cc3)c2n1	-8%	-31%	?	-30	?	9%
Cc1nnc(N/N=C\c2ccc(-c3ccccc3[N+](=O)[O-])o2)n1N	1.8µM*	-27%	12%	127	?	19%
COc1ccc(-n2nc(C(=O)NCCc3cccc(C)c3)c3c4ccccc4n(C)c3c2=O)cc1Cl	nt	nt	23%[46.1 µM]	6	-1%[46.1 µM]	-24%
COc1ccc(C(=O)N/N=C/c2ccc(OC)c(COc3ccc(F)cc3)c2)cc1	0%	-21%	-29%	51	?	-12%
Cc1c(CCNS(=O)(=O)c2ccccc2)sc2nc(-c3ccc(Cl)cc3)nn12	nt	nt	?	-75*	nt	-27%
Cc1cccc(C2c3[nH]c4ccccc4c3CCN2Cc2cccn2-c2ncccn2)c1 (centres undefined)	-14%	-15%	11µM*	-32	?	-6%
CCOc1ccc(/C=C/c2nc(C#N)c(NC(C)CC)o2)cc1 (centres undefined)	nt	nt	1%[46.1 µM]	-36	1%[46.1 µM]	1%
CCc1ccc(CNC(=O)C2CCCN(c3nnc(C)c4c(C)n(-c5ccccc5)nc34)C2)cc1 (centres undefined)	nt	1%	-24%[46.1 µM]	-108*	nt	?
CC(=O)Nc1nonc1-c1nnc(SCC(=O)Nc2c(C)cccc2C)n1-c1ccccc1	nt	nt	-3%[46.1 µM]	7	?	-4%
Cc1ccc(C2=NC(c3ccc(F)cc3)=Nc3ccc(C)cc3N2)cc1	nt	nt	16%[46.1 µM]	-6	5%[46.1 µM]	-7%
COCCNC(=S)N1CCN(c2nc(-c3ccc(Cl)cc3)cs2)CC1	2%	13µM*	28%[46.1 µM]	?	-22%[46.1 µM]	?
CN1C(=O)N(CC(=O)N2CCN(S(=O)(=O)c3ccc4c(c3)CCC4)CC2)C(=O)C12CCCCC2	nt	24%	10%	-7	-4%	-8%
CSc1nc(Cl)c(Cc2ccc(OCC(C)C)cc2)c(N2CCOCC2)n1	-1%	11µM*	nt	?	3%	?
N#Cc1ccccc1N/C=C/C(=O)c1ccc(Cl)cc1	nt	?	13µM*	82	?	-25%
COc1ccccc1C(=O)NNC(=O)CCCN1C(=O)/C(=C/c2cccs2)SC1=S	1%	-4%	1%	-68*	7%	0%
COc1cccc(-n2c(=O)c3c(C)c(C(=O)N(C)C)sc3n(Cc3ccc(F)cc3Cl)c2=O)c1	nt	nt	-18%[46.1 µM]	50	nt	?
CCOC(=O)c1cnc(Nc2nc3ccccc3o2)nc1CSC(=S)N(CC)CC	-2%	21%	?	-64*	1%	2%
CC(C)C(=O)N1CCN(c2ccccc2NC(=O)COc2ccccc2)CC1	1%	?	?	?	-21%	?
